Data as given in PubChem BioAssay AID431 (Sanford-Burnham Center for Chemical Genomics, 2006).
The whole screen tested about 63,000 compounds, of which about 1,100 (1.7%) were called active. Only a selection was taken, and actives are over-represented in it overall. Potency and affinity values are given separately. A number with no mark means an inactive call.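 How the source made its calls: active means compounds whose percent cytotoxicity in the single-dose primary screen, scaled between solvent and toxic-drug controls, exceeds 50; inactive means the rest.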

experiment: cytotoxicity in KRAS-transformed pancreatic duct cells, primary screen, cell-based, fluorescence, HTS (AID 431); conditions: HPDE-C7K KRASV12 cells, Alamar Blue viability, 48 h; at 10 µM; hits give high values;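 further: 0% = DMSO solvent wells and 100% = doxorubicin-treated wells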

SMILES | cytotoxicity
c1ccc(-n2nnnc2Oc2cccc3cccnc23)cc1 | -4.5%
Nc1c(C(=O)NCCN2CCOCC2)c2nc3ccccc3nc2n1-c1ccc2c(c1)OCO2 | -10.7%
COc1ccccc1N(CC(=O)N1CCCCCC1)S(C)(=O)=O | -11.5%
CC(C)Cc1nc(N2CCCCC2)c(C#N)c2c1CCC2 | 16.1%
c1ccc(-c2csc(Nc3cccnc3)n2)nc1 | 4.5%
CC1(C)Nc2ccc(O)cc2-c2c1ssc2=S | 87.7% (active)
Cn1c(NCCCN2CCOCC2)nc2c1c(=O)n(Cc1ccc(Cl)cc1)c(=O)n2C | 28.8%
Cn1c(SCC(=O)c2ccc3c(c2)OCO3)nnc1-c1ccccn1 | 3.1%
CCN1CCN(c2ncc(C(=O)Nc3cc(Cl)ccc3OC)c3ccccc23)CC1 | 75.3% (active)
CC1(C)CC(n2c(NCCO)nc3c(c2=O)C2(CCCC2)Cc2ccccc2-3)CCO1 (stereo unspecified) | 64.4% (active)
CC1Cn2c(nnc2-c2ccc(F)cc2)S1 (stereo unspecified) | 11.1%
Cc1ccc(C(=O)NCCNC(=O)CN2CCCC2)cc1 | -4.9%
O=c1c2c3c(sc2ncn1/N=C/c1ccco1)CCCC3 | 1.1%
CCCNc1nc2c(c(=O)[nH]c(=O)n2C)n1CCC(C)C | 9%
CCCCCCOc1ccc(C(=O)n2cnc(N)n2)cc1 | 82.6% (active)
CCN(CCCNC(=O)c1[nH]c(C)c(C(C)=O)c1C)c1ccccc1 | 11.4%
CCOc1ccccc1C1CC(=O)Nc2cc3c(cc21)OCO3 (stereo unspecified) | 55.9% (active)
COCCn1c(N)c(C(=O)NCc2cccs2)c2nc3ccccc3nc21 | 9.2%
O=C(NC1CCCCCCC1)c1c(O)c2ccccc2[nH]c1=O | -19.1%
Cc1c(C(C)O)nnn1-c1nonc1N (stereo unspecified) | 7.8%
CCS(=O)(=O)c1nnnn1-c1ccccc1S(C)(=O)=O | 36.8%

SMILES | cytotoxicity
O=C(CSc1nnnn1-c1ccccc1)CSc1nnnn1-c1ccccc1 | 3%
O=C(COc1ccc2ccccc2c1Br)N1CCOCC1 | -30.2%
CS(=O)(=O)N1CCC(c2noc(-c3ccc(C(F)(F)F)cc3)n2)CC1 | 0.2%
COc1ccc(-c2cc(C(=O)N3CCN(c4ccccn4)CC3)c3ccccc3n2)cc1 | 5.9%
CN(CC(=O)N1CCc2ccccc21)S(=O)(=O)c1ccc(Cl)cc1 | 1.1%
Nc1cc(N)cc(-c2nc3ccccc3o2)c1 | 15.3%
CCN(CC)S(=O)(=O)c1ccc(N2CCCC2)c(C(=O)OCC(=O)/C(C#N)=C(\C)N)c1 | 10.5%
CCOC(=O)c1ccc(-n2[nH]c(-c3ccccc3)cc2=O)cc1 | 58.5% (active)
CC1=C(C(=O)OCC2CCCO2)C(c2ccncc2)C2=C(CCCC2=O)N1 (stereo unspecified) | -3.4%
CC1CCc2nc(NC(=O)CN3CCOCC3)sc2C1 (stereo unspecified) | -3.7%
COc1ccc(CCNC(=O)C2=COCCO2)cc1 | -8.1%
COc1cc(-c2nc3cnccn3c2Nc2ccccc2)ccc1O | 16.3%
O=C(Nc1c(C(=O)O)oc2ccc(Br)cc12)c1ccccc1 | 31.7%
COc1ccccc1C1(CC(=O)N2CCOCC2)CCOC(C(C)C)C1 (stereo unspecified) | -15.3%
COc1cccc(-c2nnc(NC(=O)c3ccc(S(=O)(=O)N(CC(C)C)CC(C)C)cc3)o2)c1 | 55.5% (active)
COc1ccc(Cl)cc1S(=O)(=O)N1CCN(C(=O)c2cc(OC)c(OC)c(OC)c2)CC1 | -3.4%
O=C(NCc1ccccc1)N1CCN(c2ccc(Cl)c(Cl)c2)CC1 | -1.9%
Cc1ccc2cc(CN(CCCO)S(=O)(=O)c3cccc4nsnc34)c(=O)[nH]c2c1C | -8.7%
O=C(CSc1nnc(COc2ccccc2)o1)NCCc1ccccc1 | -27.9%
COC(=O)c1cc(NC(=O)C2CC=CCC2C(=O)O)cc(C(=O)OC)c1 (stereo unspecified) | -9.5%
N#Cc1nc(-c2ccco2)oc1NCc1ccc(F)cc1 | 10.2%

SMILES | cytotoxicity
C=CCn1c(SCC(=O)NCc2ccco2)nc2sc3c(c2c1=O)CCCCC3 | 6%
Cc1nnc(NC(=O)Nc2cccc(Cl)c2)s1 | 12.5%
O=C(CSc1nnc(CCc2nc3ccccc3[nH]2)n1-c1ccccc1)NCc1ccco1 | -22.8%
O=C(Nc1nccs1)c1nc(-c2ccccc2)n(-c2ccccc2)n1 | 76.3% (active)
CCN(CC)c1ccc(NC(=O)c2cccc(OC)c2)c(C)c1 | 55.4% (active)
O=S1(=O)C=C(Sc2nnc(-c3ccccc3)o2)c2ccccc21 | 26.2%
Cc1cc(C)c(C#N)c(SCC(=O)CC(=O)OC(C)C)n1 | 29.7%
Cc1cc(C)nc(SCc2nnc(SCc3ccccc3Cl)o2)n1 | -16.5%
COc1ccc(O)c(-c2[nH]ncc2C(=O)c2ccccc2C)c1 | 2.7%
OCCN1CCN(C(=S)c2ccc(Cl)cc2)CC1 | -18.6%
CC(=O)C1=C(C)NC(SCC(=O)c2ccc(Cl)cc2)=C(C#N)C1c1ccco1 (stereo unspecified) | 50.5% (active)
O=C(CN1CCN(c2ccccc2F)CC1)Nc1ccccc1F | -7%
COc1ccccc1C1c2c(oc3ccc(Cl)cc3c2=O)C(=O)N1c1cc(C)on1 (stereo unspecified) | -23.6%
Cc1oc(-c2cccc(Cl)c2)nc1CN1CCC(C(=O)N2CCN(c3ccccn3)CC2)CC1 | 6.5%
Cc1ccc(/C=c2\sc3nc(-c4ccccc4Br)nn3c2=O)o1 | 8.5%
O=C(COC(=O)CN1C(=O)c2ccccc2C1=O)Nc1ncc(Cl)cc1Cl | -11.3%
CCOC(=O)c1[nH]c(C)c(C(=O)Nc2ccc(F)cc2)c1C | -5.4%
COc1ccc(CCNC(=O)c2cnn3cccnc23)cc1OC | -0.5%
S=c1[nH]c2ncccc2o1 | 21.2%
